PubChem BioAssay (NCATS)
“And” between values parts separate entries of the source, which are not always exact repeats. Equal values may be shown once. Unmarked numbers belong to inactive results. Inconclusive results are not listed. The source made the active and inactive calls. Unless noted, calls follow the shape of the dose curve; as a rule, active = well fitted curve in the direction sought with a large enough effect; inconclusive = small, poorly fitted or top-dose-only effect, or another doubt; inactive = no such curve, though single readings can be large; an effect the other way counts as inactive or inconclusive.

Legend:
SKOV3 = test: Primary qHTS to identify gynecologic anti-cancer compounds using libraries of approved drugs and bioactive compounds (AID 1345084); conditions: Gynecologic cancer cell panel viability, ATPlite luminescence, 48 h; series mostly up to 57.5 µM; also: nearly all actives have a fitted effect of over 55% in size; also: potency is read from the fitted curve at half-maximal effect
Method in brief: (§1)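 ATP-based viability (ATPlite), 1,000 cells/well, 16 h pre-incubation, 48 h compound at 37 C, 5% CO2, 15 min RT before read.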

Tov-21-G = test: as above; conditions: Gynecologic cancer cell panel viability, ATPlite luminescence, 48 h; series mostly up to 57.5 µM
Method in brief: as §1

Tov112D = test: as above; conditions: Gynecologic cancer cell panel viability, ATPlite luminescence, 48 h; series mostly up to 57.5 µM
Method in brief: as §1

[1] = Drug repurposing screens with cells derived from glioblastoma tumor samples (AID 1345199); conditions: GBM patient neurospheres viability, ATP luminescence, 48 h; also: nearly all actives have a fitted effect of over 40% in size; also: potency is read from the fitted curve at half-maximal effect; as to activity, negative = cell killing: % is scaled to controls: 0 for no effect and ±100 for the full control effect
Method in brief: (§2)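 Primary testing used CD133+ neurospheres from four GBM patients, seven concentrations, 48 h exposure and ATP-based viability; confirmation added three slower-growing patient lines.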

astro = test: as above; conditions: viability, ATP luminescence, 48 h; series mostly up to 45.9 µM
Method in brief: as §2

[2] = qHTS assay to identify inhibitors of the type 1 interferon - major histocompatibility complex class I in skeletal muscle: Counter screen cell viability and HiBit confirmation (AID 1347412); conditions: iHSKM muscle cells + IFN-b, HiBiT or CellTiter-Glo, 24 h; Potency: HiBiT unless noted; Viability, at 45.9 µM (top of the series); also: nearly all actives have a fitted effect of over 60% in size; also: potency is read from the fitted curve at half-maximal effect
Method in brief: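 Duplicate plates, pinned identically: one read for HiBiT-tagged endogenous HLA-B luminescence, the other for ATP-content viability via CellTiter Glo. Cells were genome-engineered human myoblasts given 4 ng/ml IFN-b; compounds 12-pt, 1:3 from 46 uM final; 24 hr exposure.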

PA-1 = test: Primary qHTS to identify gynecologic anti-cancer compounds using libraries of approved drugs and bioactive compounds (AID 1345084); conditions: Gynecologic cancer cell panel viability, ATPlite luminescence, 48 h; series mostly up to 57.5 µM; also: nearly all actives have a fitted effect of over 55% in size; also: potency is read from the fitted curve at half-maximal effect
Method in brief: as §1

[3] = qHTS assay for small molecule activators of the human pregnane X receptor (PXR) signaling pathway (AID 720659; call rule not given here; also: 0% is about no effect)
[4] = biological target: Nuclear receptor subfamily 1 group I member 2 (Rattus norvegicus) (UniProt Q9R1A7); test: qHTS assay for small molecule activators of the rat pregnane X receptor (rPXR) signaling pathway (AID 651751; call rule not given here; also: 0% is about no effect); conditions: rPXR reporter cells, luciferase (One-Glo), 24 h
Sequence of Nuclear receptor subfamily 1 group I member 2 (Rattus norvegicus) (Q9R1A7 whole entry, looked up): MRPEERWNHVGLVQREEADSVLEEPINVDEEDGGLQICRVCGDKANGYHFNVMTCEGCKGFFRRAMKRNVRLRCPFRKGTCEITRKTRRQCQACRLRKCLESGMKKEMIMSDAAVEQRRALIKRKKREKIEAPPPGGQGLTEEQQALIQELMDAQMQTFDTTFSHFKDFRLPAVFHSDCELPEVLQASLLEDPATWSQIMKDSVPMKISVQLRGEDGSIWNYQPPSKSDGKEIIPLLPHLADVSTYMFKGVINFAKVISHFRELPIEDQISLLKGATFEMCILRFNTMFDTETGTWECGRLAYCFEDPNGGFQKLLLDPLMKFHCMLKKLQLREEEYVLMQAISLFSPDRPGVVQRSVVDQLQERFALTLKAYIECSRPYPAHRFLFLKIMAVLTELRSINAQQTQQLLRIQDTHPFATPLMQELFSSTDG

[5] = at 45.9 µM (top of the series), tumour line B
[6] = at 45.9 µM (top of the series), tumour line D
[7] = at 46.1 µM (top of the series), tumour line C
[8] = at 46 µM (top of the series), tumour line A
[9] = at 20 µM (top of the series), tumour line C
[10] = at 21.2 µM (top of the series), tumour line B
[11] = at 21.2 µM (top of the series), tumour line D

With `CO/N=C1\CN(c2nc3c(cc2F)c(=O)c(C(=O)O)cn3C2CC2)CC1CN` (stereo not given) the Potency (SKOV3) was “inactive”, the Potency (Tov-21-G) was “inactive” and the Potency (Tov112D) was “inactive”. It also gave an activity, negative = cell killing [1, 5] of -0.703%, an activity, negative = cell killing [1, 6] of -7.84% and an activity, negative = cell killing [1, 7] of 13.8%. For the same compound, the Potency (astro) was “inactive”.

In the case of `COc1ccc(/C=C/C(=O)c2ccc(OC)cc2OC)cc1`, the Potency (SKOV3) is reported as 2.24 µM (active), the Potency (Tov-21-G) is reported as “inactive” and the Potency (Tov112D) is reported as “inactive”. For the same compound, the activity, negative = cell killing [1, 7] was -59.7%, the Potency ([1]; tumour line A) was 35.5 µM (active) and the Potency ([1]; tumour line D) was 12.6 µM (active).

For `C[C@]12CCC(=O)C=C1[C@@H]1C[C@@H]1[C@H]1[C@@H]3[C@@H]4C[C@@H]4[C@@]4(CCC(=O)O4)[C@@]3(C)CC[C@@H]12`, the Potency (SKOV3) was “inactive”, the Potency (Tov-21-G) was “inactive” and the Potency (Tov112D) was “inactive”. It also gave an activity, negative = cell killing [1, 5] of -20.2%, an activity, negative = cell killing [1, 6] of -9.23% and an activity, negative = cell killing [1, 7] of -0.55%. For the same compound, the Potency (astro) was “inactive”.

For `Oc1c(I)cc(I)c2cccnc12`, the Potency (SKOV3) was “inactive” and the Potency (Tov112D) was “inactive”.

For `C[C@]12C=CC(=O)C=C1CC[C@@H]1[C@@H]2[C@@H](O)C[C@@]2(C)[C@H]1CC[C@]2(O)C(=O)CO`, the Potency (SKOV3) was “inactive”, the Potency (Tov-21-G) was “inactive” and the Potency (Tov112D) was “inactive”. For the same compound, the activity, negative = cell killing [1, 5] was -12.2%, the activity, negative = cell killing [1, 6] was -11.3% and the activity, negative = cell killing [1, 8] was -29.3%. For the same compound, the activity, negative = cell killing [1, 7] was -10.5%, the Potency (astro) was “inactive” and the Potency [2] was “inactive”.

With `O=C1OCCN1/N=C/c1ccc([N+](=O)[O-])o1` the Potency (SKOV3) was “inactive”, the Potency (Tov-21-G) was “inactive” and the Potency (Tov112D) was “inactive”. The activity, negative = cell killing [1, 5] was 4.9%, the activity, negative = cell killing [1, 6] was -7.13% and the activity, negative = cell killing [1, 8] was -29.3%. The activity, negative = cell killing [1, 7] was 4.37% and the Potency (astro) was “inactive”.

In the case of `CCCCCCC[N+](CC)(CC)CCCCc1ccc(Cl)cc1`, the Potency (PA-1) is reported as 4.47 µM (active), the Potency (Tov-21-G) is reported as 20 µM (active) and the Potency (astro) is reported as 8.91 µM (active).

For `CNCC[C@@H](Oc1ccccc1C)c1ccccc1`, the Potency (PA-1) was “inactive”, the Potency (Tov112D) was “inactive” and the Potency (astro) was “inactive”.

With `CC(=O)c1ccc2c(c1)N(CCCN1CCC(CCO)CC1)c1ccccc1S2` the Potency (SKOV3) was “inactive”, the Potency (Tov-21-G) was “inactive” and the Potency (Tov112D) was “inactive”. The activity, negative = cell killing [1, 9] was 17.8%, the activity, negative = cell killing [1, 10] was -21.7% and the Potency ([1]; tumour line A) was 11.2 µM (active).

With `CCCCC(CC)CN=C(N)NC(N)=NCCCCCCN=C(N)NC(N)=NCC(CC)CCCC` (stereo not given) the Potency (PA-1) was 10 µM (active), the Potency (Tov-21-G) was 17.8 µM (active) and the Potency (astro) was 11.2 µM (active). The Potency [2] was 22.2 µM [Viability] (active).

In the case of `CCCCCCCCCCCCCCCCCC(=O)OCC(O)CO` (stereo not given), the Potency (SKOV3) is reported as “inactive”, the Potency (Tov-21-G) is reported as “inactive” and the Potency (Tov112D) is reported as “inactive”. The activity, negative = cell killing [1, 5] was -5.26%, the activity, negative = cell killing [1, 6] was -15.3% and the activity, negative = cell killing [1, 7] was 1%.

With `O=C(N/N=C/c1ccccc1O)c1ccncc1` the Potency (SKOV3) was “inactive”, the activity, negative = cell killing [1, 6] was 0.44% and the Potency ([1]; tumour line B) was 17.8 µM (active). For the same compound, the Potency (astro) was “inactive”.

With `C[C@]12CC[C@H]3[C@@H](CCC4=CC(=O)CC[C@@]43C)[C@@H]1CC[C@@H]2C(=O)CO` the Potency (PA-1) was 22.4 µM (active), the Potency (Tov-21-G) was “inactive” and the Potency (Tov112D) was “inactive”. For the same compound, the activity, negative = cell killing [1, 10] was -21.2%, the activity, negative = cell killing [1, 11] was -27.5% and the Potency (astro) was “inactive”.

In the case of `NC(=NCCCCCCN=C(N)/N=C(\N)Nc1ccc(Cl)cc1)/N=C(\N)Nc1ccc(Cl)cc1`, the Potency (PA-1) is reported as 15.8 µM (active), the Potency (Tov-21-G) is reported as “inactive” and the Potency (Tov112D) is reported as “inactive”. For the same compound, the Potency (astro) was 11.2 µM (active) and the outcome [3] was “inactive”.

For `CCCCOc1ccc(C(=O)CCN2CCCCC2)cc1`, the Potency (PA-1) was “inactive”, the Potency (Tov-21-G) was “inactive” and the Potency (Tov112D) was “inactive”. For the same compound, the activity, negative = cell killing [1, 9] was -2.49%, the Potency ([1]; tumour line A) was 4.47 µM (active) and the Potency (astro) was “inactive”.

In the case of `COc1cc(-c2ccc(=O)[nH]n2)ccc1OC(F)F`, the Potency (SKOV3) is reported as “inactive”, the Potency (Tov-21-G) is reported as “inactive” and the Potency (Tov112D) is reported as “inactive”. The activity, negative = cell killing [1, 5] was -9.45%, the activity, negative = cell killing [1, 6] was -28.9% and the activity, negative = cell killing [1, 7] was -14.1%.

For `CCN(CC)C(=O)/C(C#N)=C/c1cc(O)c(O)c([N+](=O)[O-])c1`, the Potency (SKOV3) was “inactive”, the Potency (Tov-21-G) was “inactive” and the activity, negative = cell killing [1, 5] was -9.02%. It also gave an activity, negative = cell killing [1, 6] of 4.73%, an activity, negative = cell killing [1, 8] of -20% and an activity, negative = cell killing [1, 7] of 7.42%.

With `CC(=O)[C@H]1CC[C@H]2[C@@H]3C[C@H](C)C4=CC(=O)CC[C@]4(C)[C@H]3[C@@H](O)C[C@]12C` the Potency (SKOV3) was “inactive”, the Potency (Tov-21-G) was “inactive” and the Potency (Tov112D) was “inactive”. The activity, negative = cell killing [1, 9] was 12.3% and the activity, negative = cell killing [1, 10] was -24.6%.

In the case of `O=C1OC(c2ccc(O)cc2)(c2ccc(O)cc2)c2ccccc21`, the Potency (PA-1) is reported as “inactive”, the Potency (Tov-21-G) is reported as “inactive” and the Potency (Tov112D) is reported as “inactive”. For the same compound, the activity, negative = cell killing [1, 5] was -16.9%, the activity, negative = cell killing [1, 6] was -16.2% and the activity, negative = cell killing [1, 7] was 2.26%. For the same compound, the max response [4] was 7.44% and -0.397%.

With `COc1cccc2c1C(=O)c1c(O)c3c(c(O)c1C2=O)C[C@@](O)(C(=O)CO)C[C@@H]3O[C@H]1C[C@H](N)[C@H](O)[C@H](C)O1` the Potency (SKOV3) was 2.82 µM (active), the Potency (Tov112D) was 0.891 µM (active) and the activity, negative = cell killing [1, 5] was -6.08%. It also gave an activity, negative = cell killing [1, 6] of -1.75%, an activity, negative = cell killing [1, 8] of -30.7% and an activity, negative = cell killing [1, 7] of -4.46%. For the same compound, the max response [4] was 0.888% and 0.44% and the outcome [3] was “inactive”.

In the case of `CC(=O)N(O)CCCCCNC(=O)CCC(=O)N(O)CCCCCNC(=O)CCC(=O)N(O)CCCCCN`, the Potency (SKOV3) is reported as “inactive”, the Potency (Tov-21-G) is reported as “inactive” and the activity, negative = cell killing [1, 9] is reported as 5.11%. The activity, negative = cell killing [1, 10] was -16.9%, the activity, negative = cell killing [1, 11] was -9.85% and the activity, negative = cell killing ([1]; at 21.3 µM (top of the series), tumour line A) was -22.8%. For the same compound, the Potency (astro) was “inactive”.

With `CN1CCC(=C2c3ccccc3Sc3ccccc32)CC1` the Potency (PA-1) was “inactive”, the Potency (Tov-21-G) was “inactive” and the Potency (Tov112D) was “inactive”. The Potency (astro) was 11.2 µM (active).
